Several values for one entry are separate records, joined by “and”; a condition that tells them apart may be missing. Equal values may be shown once. Results filed as inconclusive are left out. Activity calls are given as the source filed them. Unless noted, calls come from the whole dose curve; as a rule, active = well fitted curve in the direction sought with a large enough effect; inconclusive = small, poorly fitted or top-dose-only effect, or another doubt; inactive = no such curve, though single readings can be large; an effect the other way counts as inactive or inconclusive.
Columns and labels:
[1] = target: ATP-dependent 6-phosphofructokinase (Trypanosoma brucei brucei) (UniProt O15648); assay: qHTS Assay to Find Inhibitors of T. brucei phosphofructokinase: hit validation (AID 492961)
In short: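 Luminescence from ADP-Glo reports ADP generated as T. brucei PFK (1.25 nM) phosphorylates 0.5 mM fructose-6-phosphate using 0.1 mM ATP. Reactions ran 45 min at room temperature, pH 8.0.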

[2] = target: Ubiquitin carboxyl-terminal hydrolase 1 (Homo sapiens) (UniProt O94782); assay: Inhibitors of USP1/UAF1: Pilot qHTS (AID 504865); note: nearly all actives have a fitted effect of over 35% in size
In short: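 Deubiquitinase activity followed as kinetic rhodamine fluorescence release from 150 nM Ub-Rho. 1 nM USP1/UAF1 with compound, after 15 min room-temperature preincubation, in HEPES pH 7.8 buffer containing TCEP, EDTA, BSA and Tween-20.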

[3] = target: Luciferin 4-monooxygenase (Photinus pyralis) (UniProt P08659); assay: Biochemical firefly luciferase enzyme assay for NPC (AID 624030); note: nearly all actives have a fitted effect of over 70% in size
In short: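 Purified P. pyralis luciferase at 10 nM in 50 mM Tris Acetate (final), luminescence read within 5 minutes of enzyme addition to compounds. Activity normalised to PTC124 versus DMSO; concentration-response curves classed by r2, magnitude and activity.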

[4] = S16 Schwann cell viability assay (CellTiter-Glo assay) (AID 624031); note: nearly all actives have a fitted effect of over 70% in size
In short: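 Native S16 Schwann cells (rat), serum-containing medium, overnight attachment then 24 h drug exposure at 37 °C/5% CO2. CellTiter-Glo ATP signal; normalized to cell-free and vehicle wells.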

[5] = S16 Schwann cell PMP22 intronic element firefly luciferase assay (AID 624032); note: nearly all actives have a fitted effect of over 30% in size
In short: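 Rat S16 Schwann cells stably carrying firefly luciferase driven by a PMP22 intronic element, in 10% FBS, treated 24 h at 37 C. ONE-Glo luminescence normalized to PTC124 control and DMSO (0%); curves classed by r2, magnitude and activity.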

[6] = S16 Schwann cell PMP22 intronic element beta-lactamase assay (AID 624044; calls by dose curve; note: nearly all actives have a fitted effect of over 15% in size)
In short: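 Beta-lactamase reporter under a PMP22 intronic regulatory element in stable S16 rat Schwann cells; 24 h compound exposure. 460 nm blue signal normalized between DMSO (0%) and potassium clavulanate, with 535 nm FRET tracking viability; curves classed by r2 and response.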

[7] = qHTS Assay for Identifying Gametocytocidal Compounds (AID 743244); settings: P. falciparum 3D7 stage III-V gametocytes, alamarBlue, 72 h; max response: stronger effect = lower value
In short: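 Stage III–V gametocytes of P. falciparum 3D7 were seeded at 20,000 cells/well onto pre-dispensed compounds. After 72 h, 37 °C, 5% CO2, alamarBlue was added for another 24 h.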

3D7 = assay: qHTS profiling for inhibitors of Plasmodium falciparum proliferation (AID 504749); note: nearly all actives have a fitted effect of over 60% in size; settings: P. falciparum in erythrocytes, SYBR Green DNA, 72 h; series mostly up to 28.7 µM
In short: (§1)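 Each compound contacts P. falciparum-infected red blood cells for 72 h at 37 C; lysis buffer (Tris, EDTA, saponin, Triton X, SYBR Green I) is added and fluorescence measured next morning; values normalized to controls.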

7G8 = assay: as above; settings: P. falciparum in erythrocytes, SYBR Green DNA, 72 h; series mostly up to 28.7 µM
In short: as §1

AA1029 = assay: as above; settings: P. falciparum in erythrocytes, SYBR Green DNA, 72 h; series mostly up to 28.7 µM
In short: as §1

CP211 = assay: as above; settings: P. falciparum in erythrocytes, SYBR Green DNA, 72 h; series mostly up to 28.7 µM
In short: as §1

CP217 = assay: as above; settings: P. falciparum in erythrocytes, SYBR Green DNA, 72 h; series mostly up to 28.7 µM
In short: as §1

CP238 = assay: as above; settings: P. falciparum in erythrocytes, SYBR Green DNA, 72 h; series mostly up to 28.7 µM
In short: as §1

CP247 = assay: as above; settings: P. falciparum in erythrocytes, SYBR Green DNA, 72 h; series mostly up to 28.7 µM
In short: as §1

CP269 = assay: as above; settings: P. falciparum in erythrocytes, SYBR Green DNA, 72 h; series mostly up to 28.7 µM
In short: as §1

CP286 = assay: as above; settings: P. falciparum in erythrocytes, SYBR Green DNA, 72 h; series mostly up to 28.7 µM
In short: as §1

DFO2036 = assay: as above; settings: P. falciparum in erythrocytes, SYBR Green DNA, 72 h; series mostly up to 28.7 µM
In short: as §1

DIV14 = assay: as above; settings: P. falciparum in erythrocytes, SYBR Green DNA, 72 h; series mostly up to 28.7 µM
In short: as §1

DIV17 = assay: as above; settings: P. falciparum in erythrocytes, SYBR Green DNA, 72 h; series mostly up to 28.7 µM
In short: as §1

Dd2 = assay: as above; settings: P. falciparum in erythrocytes, SYBR Green DNA, 72 h; series mostly up to 28.7 µM
In short: as §1

ECU = assay: as above; settings: P. falciparum in erythrocytes, SYBR Green DNA, 72 h; series mostly up to 28.7 µM
In short: as §1

FAB9 = assay: as above; settings: P. falciparum in erythrocytes, SYBR Green DNA, 72 h; series mostly up to 28.7 µM
In short: as §1

GB4 = assay: as above; settings: P. falciparum in erythrocytes, SYBR Green DNA, 72 h; series mostly up to 28.7 µM
In short: as §1

HB3 = assay: as above; settings: P. falciparum in erythrocytes, SYBR Green DNA, 72 h; series mostly up to 28.7 µM
In short: as §1

ICS = assay: as above; settings: P. falciparum in erythrocytes, SYBR Green DNA, 72 h; series mostly up to 28.7 µM
In short: as §1

N140 = assay: as above; settings: P. falciparum in erythrocytes, SYBR Green DNA, 72 h; series mostly up to 28.7 µM
In short: as §1

P93_24 = assay: as above; settings: P. falciparum in erythrocytes, SYBR Green DNA, 72 h; series mostly up to 28.7 µM
In short: as §1

PAD = assay: as above; settings: P. falciparum in erythrocytes, SYBR Green DNA, 72 h; series mostly up to 28.7 µM
In short: as §1

TAB109 = assay: as above; settings: P. falciparum in erythrocytes, SYBR Green DNA, 72 h; series mostly up to 28.7 µM
In short: as §1

TAB165 = assay: as above; settings: P. falciparum in erythrocytes, SYBR Green DNA, 72 h; series mostly up to 28.7 µM
In short: as §1

W2 = assay: as above; settings: P. falciparum in erythrocytes, SYBR Green DNA, 72 h; series mostly up to 28.7 µM
In short: as §1

KB-3-1 = assay: Cytotoxic Profiling of Annotated Libraries Using Quantitative High-Throughput Screening (AID 1296008); settings: Five cell lines viability, CellTiter-Glo ATP luminescence, 48-72 h; max response: stronger effect = lower value; note: nearly all actives have a fitted effect of over 60% in size
In short: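 Cells exposed to compounds for 48 or 72 hr at 37 degrees Celsius. Viability read as ATP-coupled luminescence with CellTiter-Glo after 10 min at room temperature.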

astro = assay: Drug repurposing screens with cells derived from glioblastoma tumor samples (AID 1345199); settings: viability, ATP luminescence, 48 h; series mostly up to 45.9 µM; note: nearly all actives have a fitted effect of over 40% in size
In short: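 Primary testing used CD133+ neurospheres from four GBM patients, seven concentrations, 48 h exposure and ATP-based viability; confirmation added three slower-growing patient lines.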

Measured: Potency
Potency is the fitted concentration of half-maximal effect.

Sequence of Luciferin 4-monooxygenase (Photinus pyralis) (P08659 whole entry, looked up): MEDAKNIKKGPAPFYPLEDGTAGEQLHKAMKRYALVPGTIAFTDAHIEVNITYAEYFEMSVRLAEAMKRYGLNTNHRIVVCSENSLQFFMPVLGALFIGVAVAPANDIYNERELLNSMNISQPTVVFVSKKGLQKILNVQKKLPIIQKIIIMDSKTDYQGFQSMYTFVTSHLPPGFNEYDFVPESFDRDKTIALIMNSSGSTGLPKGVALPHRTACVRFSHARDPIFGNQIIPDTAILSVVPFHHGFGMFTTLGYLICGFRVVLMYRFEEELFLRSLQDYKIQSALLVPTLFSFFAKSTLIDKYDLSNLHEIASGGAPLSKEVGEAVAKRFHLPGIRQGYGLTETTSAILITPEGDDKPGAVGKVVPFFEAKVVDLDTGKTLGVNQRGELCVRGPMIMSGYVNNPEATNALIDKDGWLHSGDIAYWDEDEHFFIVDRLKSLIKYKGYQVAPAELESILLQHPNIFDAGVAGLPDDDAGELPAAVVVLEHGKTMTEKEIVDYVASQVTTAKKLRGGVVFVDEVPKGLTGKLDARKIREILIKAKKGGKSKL
Sequence of ATP-dependent 6-phosphofructokinase (Trypanosoma brucei brucei) (O15648 whole entry, looked up): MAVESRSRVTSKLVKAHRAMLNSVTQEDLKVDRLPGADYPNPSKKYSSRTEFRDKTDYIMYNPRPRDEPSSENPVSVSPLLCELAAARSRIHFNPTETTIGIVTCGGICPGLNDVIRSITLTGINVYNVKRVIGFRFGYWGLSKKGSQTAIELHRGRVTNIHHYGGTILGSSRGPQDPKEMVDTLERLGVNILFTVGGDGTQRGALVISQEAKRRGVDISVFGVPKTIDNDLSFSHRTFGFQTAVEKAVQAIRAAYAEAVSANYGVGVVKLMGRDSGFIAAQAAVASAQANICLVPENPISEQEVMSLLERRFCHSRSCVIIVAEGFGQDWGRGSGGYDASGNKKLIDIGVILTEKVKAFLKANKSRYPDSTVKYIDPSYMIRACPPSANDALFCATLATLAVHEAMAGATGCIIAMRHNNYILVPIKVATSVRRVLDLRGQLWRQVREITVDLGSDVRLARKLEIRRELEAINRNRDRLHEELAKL
Sequence of Ubiquitin carboxyl-terminal hydrolase 1 (Homo sapiens) (O94782 whole entry, looked up): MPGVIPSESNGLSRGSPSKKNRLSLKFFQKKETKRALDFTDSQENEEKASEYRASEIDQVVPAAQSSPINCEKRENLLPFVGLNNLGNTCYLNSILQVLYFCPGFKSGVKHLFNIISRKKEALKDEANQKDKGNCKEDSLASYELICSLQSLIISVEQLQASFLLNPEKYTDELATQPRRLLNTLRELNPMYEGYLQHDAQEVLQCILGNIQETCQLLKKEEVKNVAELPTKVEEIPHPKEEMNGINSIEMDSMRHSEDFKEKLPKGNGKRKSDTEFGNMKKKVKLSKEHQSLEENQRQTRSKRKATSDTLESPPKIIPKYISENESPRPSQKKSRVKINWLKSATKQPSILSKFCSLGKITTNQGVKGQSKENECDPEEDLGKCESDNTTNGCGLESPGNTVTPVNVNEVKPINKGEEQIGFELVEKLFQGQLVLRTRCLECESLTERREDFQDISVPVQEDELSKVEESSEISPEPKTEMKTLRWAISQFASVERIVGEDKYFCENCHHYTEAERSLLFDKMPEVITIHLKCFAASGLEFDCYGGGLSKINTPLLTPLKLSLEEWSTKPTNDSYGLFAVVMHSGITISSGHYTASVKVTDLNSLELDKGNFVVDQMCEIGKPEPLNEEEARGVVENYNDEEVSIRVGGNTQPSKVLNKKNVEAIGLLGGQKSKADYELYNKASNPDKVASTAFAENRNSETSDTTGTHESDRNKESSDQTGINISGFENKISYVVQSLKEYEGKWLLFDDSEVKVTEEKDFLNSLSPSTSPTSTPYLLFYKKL

Oc1cc[c]([Hg][Cl])cc1
active: [1] 2.82 µM | [2] 50.1 µM | [3] 8.09 µM and 9.07 µM | [4] 1.14 µM | [5] 0.907 µM | [6] 2.24 µM | [7] 3.55 µM and 2.82 µM | 3D7 8.91 µM | 7G8 3.16 µM | AA1029 11.2 µM | CP211 10.7 µM | CP217 8.91 µM | CP238 10 µM | CP247 5.01 µM | CP269 8.49 µM | CP286 10 µM | DFO2036 8.91 µM | DIV14 7.57 µM | DIV17 6.75 µM | Dd2 11.2 µM | ECU 10 µM | FAB9 10 µM | GB4 6.75 µM | HB3 11.2 µM | ICS 7.94 µM | N140 6.31 µM | P93_24 11.2 µM | PAD 11.2 µM | TAB109 7.08 µM | TAB165 10 µM | W2 5.36 µM | KB-3-1 6.51 µM | astro 3.16 µM and 5.62 µM

From PubChem BioAssay (NCATS)
